Shown is part of a subset that was picked to be rich in hits.
TTR transcr act: activators of transthyretin transcription | SH-SY5Y TTR promoter Gaussia luciferase, luminescence; 100% = recombinant luciferase protein wells | 92,000 compounds, 1.3% hits | activation, % at 16.7 µM;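 active = activation above the mean of all tested compounds plus 3 SD, cut at about 9.5% in these data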;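 also: cells exposed to compounds for one day before reading; 0% = median of all test compound wells on the plate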
TTR inh HuH7: decreases TTR transcription in HuH7 cells in activator counter-screen; shares compounds with TTR transcr act; HuH7 TTR promoter-Gaussia luciferase reporter, luminescence; inhibition, % at 16.7 µM; 1,100 compounds, 4% hits; AID 1117279;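 active = average inhibition above the solvent-only control wells' mean plus 3 SD, cut at about 15% in these data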;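 also: 0% = cells with DMSO only and 100% = cells with inhibitor control FD; inhibitors lower well luminescence so higher value means more inhibition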
TTR act confirm: confirmation of human transthyretin transcription activators. shares compounds with TTR transcr act. SHSY5Y TTR promoter Gaussia luciferase, luminescence; 100% = purified Lucia enzyme wells, no cells. activation, % at 16.7 µM. 1,100 tested, under 10 active;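 active = mean activation above a set limit taken from the earlier primary screen, cut at about 11% in these data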;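 also: 0% = DMSO-treated cells and 100% = recombinant Lucia luciferase without cells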
An asterisk follows results filed as active.

SMILES	TTR transcr act	others
Cc1ccc(NC(=O)OC2CC3CC2[C@H]2CCCCN2C3)cc1C (stereo not given in full)	0
CC(O)(c1ccccc1)c1nc(-c2cccc(C(=O)O)c2)cs1 (stereo not given)	1
CCCCC1CCC(c2nc(-c3cccnc3)no2)CC1 (stereo not given)	13*	TTR inh HuH7=1;TTR act confirm=0
COc1ccc(CN2CCN(S(=O)(=O)c3ccccc3)CC2)c(OC)c1OC	17*	TTR inh HuH7=-14;TTR act confirm=-1
C[C@H]1[C@H](NC(=O)c2ccc(C(F)(F)F)cc2)CC[C@@]23CCCN2C(=O)CCC[C@@H]13	1
Cc1cccc(N(Cc2cc3cc(C)ccc3[nH]c2=O)C(=O)c2cccs2)c1	-2
COc1ccc(-c2c3c(nc4sc5c(=O)[nH]c(C)nc5c24)CCC3)cc1	16*	TTR inh HuH7=-6;TTR act confirm=-1
CCOC(=O)[C@@]12CCC3=C1N(CCC3)C(=O)[C@H](CC(=O)NCCCN1CCCC1=O)C2	4
CCN(CC)CCCNC(=S)N(Cc1ccco1)Cc1cc2cc3c(cc2[nH]c1=O)OCCO3	1
O=C(NCCc1c[nH]c2ccccc12)OCc1cn(Cc2cccc(C(F)(F)F)c2)nn1	-3
C[C@H]1CN([C@@H](C)CO)C(=O)CCCn2cc(nn2)CO[C@@H]1CN(C)S(=O)(=O)c1ccc(Oc2ccccc2)cc1	-1
NS(=O)(=O)c1ccc(NC(=O)Nc2ccc(C(F)(F)F)cc2)cc1	-3
O=C(Nc1cccc(F)c1)OC1CC2CC1[C@H]1CCCCN1[C@H]2Cc1ccccc1 (stereo not given in full)	-1
CCOC(=O)N1CCN(C(=O)C[C@H]2C[C@@]3(C(=O)OC)C(=C[C@H](C4CCCC4)O[C@@H]3C)N(CCC3=CCCCC3)C2=O)CC1	2
COc1ccccc1NC(=O)c1cc(-c2ccc(OC)c(OC)c2)nc2ccccc12	-2
COC(=O)[C@]12C[C@H](CC(=O)NCc3ccc(C)o3)C(=O)N(Cc3cccc4ccccc34)C1=C[C@H](COCc1ccccc1)O[C@@H]2C	0
C#CCOCCOCCOCCNc1nc(N2CCN(C(=O)Cn3cc(CCO)nn3)CC2)nc(N2CCN(C(=O)[C@H]([C@@H](C)O)n3cc(CCCCN)nn3)CC2)n1	11*	TTR inh HuH7=-9;TTR act confirm=0
Cc1cc([N+](=O)[O-])nn1CCCC(=O)Nc1cc(Cl)ccc1Cl	14*	TTR inh HuH7=-13;TTR act confirm=-1
CCOc1ccc(NC(=O)Cn2nnc(C(=O)NCc3cccs3)c2N)cc1	21*	TTR inh HuH7=-7;TTR act confirm=-1
Cc1ncoc1C(=O)Nc1nccs1	10.0*	TTR inh HuH7=-9;TTR act confirm=1
Clc1ccccc1Cn1ccc2ccc(-c3ccc4ccn(Cc5ccccc5Cl)c4c3)cc21	0
C[C@@H]1CCCCO[C@@H](CN(C)S(=O)(=O)c2ccc(F)cc2)[C@@H](C)CN([C@H](C)CO)C(=O)c2cc(N(C)C)ccc2O1	-1
CCCNC(=O)c1ccc(N2CCC3(CC2)CC(c2ccccc2)=NO3)c(NC(=O)c2cccc(OC)c2)c1	-3
C=C1C(=O)[C@]23C[C@H]1CC[C@H]2[C@]1(C)CCC[C@@](C)(C(=O)OC)[C@H]1C[C@@H]3O	-6
CCN(C(=O)CSc1nnc(NC2CCCCC2)s1)C1CCS(=O)(=O)C1 (stereo not given)	1
SMILES	TTR transcr act	others
COCCCNC(=O)c1ccc(Cn2c(=O)c3ccccc3n(Cc3ccc(Br)cc3)c2=O)cc1	0
CCOCCCNC(=O)Cn1cnc2c(cnn2-c2ccc(F)cc2)c1=O	-1
CCOC(=O)Cc1csc(SCC(=O)Nc2cc(Cl)ccc2Oc2ccccc2)n1	9.7*	TTR inh HuH7=1;TTR act confirm=-1
S=C(NCc1cccs1)Nc1cccc2ccccc12	1
c1nc(NC[C@@H]2CCCO2)c2cc(-c3ccc4c(c3)OCO4)ccc2n1	0
COc1ccccc1CC(NC(C)=O)C(=O)NC1CCN(C(=O)Nc2ccc(F)cc2)CC1 (stereo not given)	1
COc1ccc(/C=N/NC(=O)c2cc(C34CC5CC(CC(C5)C3)C4)[nH]n2)cc1OC	5
CCOC(=O)c1ccc(NC(=O)c2cccc(C)c2[N+](=O)[O-])cc1	1
CCOC(=O)Cc1csc(Nc2ccc(Cl)cc2)n1	-1
CCC[C@H]1[C@@H](N(C)Cc2ccccc2)CC[C@@]23CCCN2C(=O)CCC[C@@H]13	1
Cc1cccc(N2CCN(S(=O)(=O)c3ccc4c(c3)CC(=O)N4C)CC2)c1C	14*	TTR inh HuH7=-11;TTR act confirm=-1
COC(=O)[C@]12C[C@H](CC(=O)NCc3cccs3)C(=O)N(Cc3cccc4ccccc34)C1=C[C@H](C1CCCC1)O[C@@H]2C	0
Oc1[nH]c2ccccc2c1N=NC(=S)NCCc1ccccc1	7
COCCN1C(=O)COc2ccccc2C1C(=O)NC1CCCC1 (stereo not given)	0
Cc1nnc(SCCn2c(N3CCCCC3)nc3c2c(=O)[nH]c(=O)n3C)s1	1
Cc1ccc(F)cc1C(=O)N1CCCC(c2cc(C(=O)Nc3ccccc3)no2)C1 (stereo not given)	-4
Cc1nn(C)c(C)c1/C=N/NC(=O)c1csc2ccccc12	-2
Cc1nc(SCCC(C)C)c([N+](=O)[O-])[nH]1	-1
Cc1ccc(-c2n[nH]c(=S)n2/N=C/c2ccncc2)cc1	10.0*	TTR inh HuH7=6;TTR act confirm=0
O=[N+]([O-])c1ccc(-c2cn3c(n2)CCC3)cc1	5
Cc1c(CC(C)C)nc(N)c(C#N)c1-c1ccccc1	0
O=C(NCc1cccc(Cl)c1)c1ccc(-c2csnn2)cc1	0
COc1ccccc1C(O)c1nccn1C (stereo not given)	14*	TTR inh HuH7=-4;TTR act confirm=-1
O=C(NC1CC1)C(Cl)c1ccccc1 (stereo not given)	0
O=C(N1CCc2ccccc2C1)n1cc(C(O)(c2ccccc2)c2ccccc2)nn1	-1
SMILES	TTR transcr act	others
CCOC(=O)N1CCN(C(=O)C[C@H]2C[C@@]3(C(=O)OC)C(=C[C@H](C4CCCC4)O[C@@H]3C)N(Cc3ccco3)C2=O)CC1	1
NC(=O)NCc1ccc(F)cc1	0
C=CCNC1CCC12CCC(c1ccccc1)CC2 (stereo not given)	5
COc1ccccc1-c1nnc(SCC#CCOC(=O)c2ccc(F)cc2)o1	-1
CC1(C)CC(=O)C=C(c2ccc(COC(=O)c3cccc(C(F)(F)F)c3)cc2)C1=O	-1
CCCCOc1ccc(NC(=O)CN2CCN(CC)CC2)cc1	24*	TTR inh HuH7=-9;TTR act confirm=1
CC(C)(C)OC(=O)N[C@@H](COCc1ccccc1)C(=O)N[C@@H](CO)[C@H](O)[C@@H]1C[C@@H]1C(=O)N1CCCC1	4
Brc1cccc(C2Nc3cccc4cccc(c34)N2)c1	-2
O=C(COC(=O)C1=COCCO1)Nc1cccc(S(=O)(=O)N2CCOCC2)c1	14*	TTR inh HuH7=-7;TTR act confirm=0
Cc1c(C(=O)NN2CCOCC2)oc2c1ccc1ccccc12	-2
C#CCOCCOCCOCCNc1nc(N2CCN(C(=O)[C@H]([C@@H](C)O)n3cc(CCCCN)nn3)CC2)nc(N2CCN(C(=O)[C@H]([C@@H](C)CC)n3cc(CCCN=C(N)N)nn3)CC2)n1	7
O=C(NCCN1CCOCC1)c1c[nH]c2ccc(S(=O)(=O)N3CCOCC3)cc2c1=O	0
CCn1ncc(/C=N\NC(=O)c2csc3ccccc23)c1C	15*	TTR inh HuH7=18*;TTR act confirm=-1
Cc1ccc(CN2CCCCC(NC(=O)Nc3ccccc3-c3ccccc3)C2=O)cc1 (stereo not given)	-2
C#CCNC(=O)C[C@H]1C[C@@]2(C(=O)OC)C(=C[C@H](C3CCCC3)O[C@@H]2C)N(Cc2ccco2)C1=O	5
Cc1cc(C)n(CC2CC(=O)N(c3ccc(C)c(Cl)c3)C2=O)n1 (stereo not given)	1
CN(Cc1ccccc1)C(=O)OCc1cn(Cc2ccccc2Cl)nn1	-2

Compound activity deposited in PubChem by The Scripps Research Institute Molecular Screening Center.
